# Source: PubChem BioAssay
# Active and inactive are the calls of the source.
# What was measured:
# [1] = test system: Plasmodium falciparum Sir2 (PF13_0152, Sir2A); experiment: pfSir2 binders on small-molecule microarrays, primary screen, biochemical, small-molecule microarray, 635 nm fluorescence (AID 1098); conditions: small-molecule microarray binding, fluorescence 635 nm; higher = more signal;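 note: score merges spot fluorescence intensity with its signal-to-noise ratio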
# [2] = small-molecule microarray binders of probe aDKK1, primary screen, biochemical, biotinylated probe, 635/667 nm fluorescence (AID 1099); conditions: higher = more signal;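 note: score merges 667nm spot fluorescence with signal to noise across triplicate slides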
# [3] = small-molecule microarray binders of probe aCHRDL2, primary screen, biochemical, biotinylated probe, 635/667 nm fluorescence (AID 1100); conditions: higher = more signal
# [4] = splicing luciferase reporter signal modulators, primary screen, spliceosome inhibition project, cell-based, HEK293, splice +/- reporter (AID 1101); conditions: luminescence, 24 h, higher = more signal, called active from +8 up or from −8 down;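 note: HEK293 cells carrying a splicing-competent luciferase reporter gene; test concentration not given here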
# [5] = biological target: Fibroblast growth factor 10 (Homo sapiens) (UniProt O15520); experiment: FGF10 binders on small-molecule microarrays, primary screen, biochemical, small-molecule microarray, 635 nm fluorescence (AID 1102); conditions: FGF10 binding, fluorescence 635 nm, higher = more signal
# Fibroblast growth factor 10 (Homo sapiens), sequence (O15520 whole entry, looked up): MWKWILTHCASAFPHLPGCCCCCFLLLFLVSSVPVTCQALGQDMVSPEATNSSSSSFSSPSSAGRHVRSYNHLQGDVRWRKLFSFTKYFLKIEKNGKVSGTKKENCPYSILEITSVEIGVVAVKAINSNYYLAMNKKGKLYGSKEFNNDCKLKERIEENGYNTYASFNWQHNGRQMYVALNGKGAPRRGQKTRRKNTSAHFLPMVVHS
# [6] = test system: glycogen synthase kinase-3 (GSK3A per assay name; protocol says GSK3B); experiment: GSK3 binders on small-molecule microarrays, primary screen, biochemical, small-molecule microarray, 635 nm fluorescence, GSK3A (AID 1103); conditions: small-molecule microarray binding, fluorescence 635 nm; higher = more signal; note: the record names both GSK3A and GSK3B
# [7] = biological target: Epidermal growth factor receptor (Homo sapiens) (UniProt P00533); experiment: EGFR binders on small-molecule microarrays, primary screen, biochemical, small-molecule microarray, 635 nm fluorescence (AID 1104); conditions: EGFR binding, higher = more signal;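 note: score merges 667 nm emission intensity with spot signal to noise over triplicate slides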
# Epidermal growth factor receptor (Homo sapiens), sequence (P00533 whole entry, looked up): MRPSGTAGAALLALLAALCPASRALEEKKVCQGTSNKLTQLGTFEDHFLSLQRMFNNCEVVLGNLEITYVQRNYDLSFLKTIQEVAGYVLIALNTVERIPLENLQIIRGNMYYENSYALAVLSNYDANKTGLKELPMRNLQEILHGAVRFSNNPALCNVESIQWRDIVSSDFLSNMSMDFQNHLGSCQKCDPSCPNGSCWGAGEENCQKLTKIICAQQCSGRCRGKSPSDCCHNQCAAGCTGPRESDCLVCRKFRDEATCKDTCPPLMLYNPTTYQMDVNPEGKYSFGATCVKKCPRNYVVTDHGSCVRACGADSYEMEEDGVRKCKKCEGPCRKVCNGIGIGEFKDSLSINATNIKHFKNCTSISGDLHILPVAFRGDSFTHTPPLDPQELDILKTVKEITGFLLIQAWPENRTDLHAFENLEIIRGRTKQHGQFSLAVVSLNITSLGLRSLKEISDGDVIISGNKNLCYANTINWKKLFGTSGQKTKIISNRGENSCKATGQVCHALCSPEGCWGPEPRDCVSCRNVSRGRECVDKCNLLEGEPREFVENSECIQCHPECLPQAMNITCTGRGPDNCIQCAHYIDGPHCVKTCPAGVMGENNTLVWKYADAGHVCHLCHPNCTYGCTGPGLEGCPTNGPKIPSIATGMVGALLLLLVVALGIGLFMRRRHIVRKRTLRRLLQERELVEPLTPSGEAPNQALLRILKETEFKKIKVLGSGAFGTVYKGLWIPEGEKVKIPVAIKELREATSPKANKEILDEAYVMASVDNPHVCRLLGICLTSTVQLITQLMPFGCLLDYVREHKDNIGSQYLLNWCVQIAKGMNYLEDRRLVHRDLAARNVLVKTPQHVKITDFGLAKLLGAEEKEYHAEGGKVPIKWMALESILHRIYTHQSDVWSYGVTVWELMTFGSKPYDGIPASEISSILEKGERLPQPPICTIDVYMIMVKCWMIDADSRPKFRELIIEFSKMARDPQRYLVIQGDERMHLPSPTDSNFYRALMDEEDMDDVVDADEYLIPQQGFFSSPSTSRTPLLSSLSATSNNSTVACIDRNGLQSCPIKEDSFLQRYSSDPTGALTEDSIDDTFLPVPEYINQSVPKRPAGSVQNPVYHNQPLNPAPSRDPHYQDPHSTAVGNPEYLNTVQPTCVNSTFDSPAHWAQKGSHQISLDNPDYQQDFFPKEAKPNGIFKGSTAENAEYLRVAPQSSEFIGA
# [8] = biological target: Follistatin-related protein 3 (Homo sapiens) (UniProt O95633); experiment: FSTL3 binders on small-molecule microarrays, primary screen, biochemical, small-molecule microarray, 635 nm fluorescence (AID 1105); conditions: FSTL3 binding, higher = more signal;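 note: score merges emission near 667 nm and signal to noise per printed spot across three slides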
# Follistatin-related protein 3 (Homo sapiens), sequence (O95633 whole entry, looked up): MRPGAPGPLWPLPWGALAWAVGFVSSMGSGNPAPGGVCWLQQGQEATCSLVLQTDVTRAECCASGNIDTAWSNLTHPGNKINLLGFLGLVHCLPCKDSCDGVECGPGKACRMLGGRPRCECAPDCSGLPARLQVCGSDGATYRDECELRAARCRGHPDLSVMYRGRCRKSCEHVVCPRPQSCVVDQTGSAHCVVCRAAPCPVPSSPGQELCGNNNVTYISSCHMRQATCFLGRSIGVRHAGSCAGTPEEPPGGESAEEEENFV
# [9] = biological target: Dickkopf-related protein 1 (Homo sapiens) (UniProt O94907); experiment: DKK1 binders on small-molecule microarrays, primary screen, biochemical, small-molecule microarray, 635 nm fluorescence scan (AID 1106); conditions: DKK1 binding, higher = more signal;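 note: score merges emission near 667 nm with signal to noise over three replicate slides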
# Dickkopf-related protein 1 (Homo sapiens), sequence (O94907 whole entry, looked up): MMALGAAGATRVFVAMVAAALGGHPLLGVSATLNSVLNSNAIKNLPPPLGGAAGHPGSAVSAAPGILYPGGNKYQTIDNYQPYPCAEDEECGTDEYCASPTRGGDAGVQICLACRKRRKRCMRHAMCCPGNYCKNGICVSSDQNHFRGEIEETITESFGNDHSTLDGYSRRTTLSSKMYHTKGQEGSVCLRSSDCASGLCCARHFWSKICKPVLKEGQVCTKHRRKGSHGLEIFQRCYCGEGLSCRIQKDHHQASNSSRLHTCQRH
# [10] = test system: Inhibin beta A chain (activin A); experiment: INHBA (activin A) binders on microarrays, primary screen, biochemical, small-molecule microarray, 635 nm fluorescence scan (AID 1107); conditions: small-molecule microarray binding, higher = more signal;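 note: mouse activin A protein probed at 4.33 µg/mL on printed slides; score merges bound-protein fluorescence near 667 nm with spot signal-to-noise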
# [11] = test system: Human papillomavirus type 1a protein E7 (residues 44-93); experiment: HPV1a E7 fragment binders on microarrays, primary screen, biochemical, small-molecule microarray, residues 44-93, 635 nm fluorescence (AID 1108); conditions: small-molecule microarray binding, fluorescence 635 nm; higher = more signal;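 note: E7 fragment applied at 1 µg/mL in TBST for 1 h at 4 C; score combines spot fluorescence with its signal to noise ratio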
# [12] = modulators of HCV replicon luciferase signal, primary screen, HCV replication inhibitor project, Huh7 cells, luciferase reporter (AID 1109); conditions: 48 h, higher = more signal;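 note: huh7 hepatoma cells harbouring a luciferase neomycin HCV replicon reporter; luciferase luminescence as measure of HCV replicon replication; test concentration not given here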
# [13] = biological target: Left-right determination factor 2 (Homo sapiens) (UniProt O00292); experiment: LEFTY2 binders on small-molecule microarrays, primary screen, biochemical, small-molecule microarray, 635 nm fluorescence scan (AID 1110); conditions: LEFTY2 binding, higher = more signal
# Left-right determination factor 2 (Homo sapiens), sequence (O00292 whole entry, looked up): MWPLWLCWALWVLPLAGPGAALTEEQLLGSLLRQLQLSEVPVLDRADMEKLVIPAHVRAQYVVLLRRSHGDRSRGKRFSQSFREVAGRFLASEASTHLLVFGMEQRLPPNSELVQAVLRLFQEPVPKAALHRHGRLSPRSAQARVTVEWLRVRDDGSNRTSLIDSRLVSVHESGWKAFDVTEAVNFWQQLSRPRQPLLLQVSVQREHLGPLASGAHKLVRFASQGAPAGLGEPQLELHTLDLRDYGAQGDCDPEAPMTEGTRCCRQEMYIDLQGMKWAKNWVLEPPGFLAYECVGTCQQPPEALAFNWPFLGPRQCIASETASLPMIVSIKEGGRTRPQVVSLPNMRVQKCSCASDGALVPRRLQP
# [14] = biological target: Calmodulin-1 (Homo sapiens) (UniProt P0DP23); experiment: CALM1 binders on microarrays, EGTA buffer, profiling panel, biochemical, small-molecule microarray, Cy5-labelled CALM1 (AID 1111); conditions: Cy5-CALM1 binding fluorescence, higher = more signal;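 note: labelled calmodulin applied in Tris saline Tween buffer holding calcium plus EGTA and DTT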
# [15] = biological target: Calmodulin-1 (Homo sapiens) (UniProt P0DP23); experiment: calcium-bound CALM1 binders on microarrays, profiling panel, artefact control for SMM control-protein annotation, biochemical, small-molecule microarray, Cy5-labelled CALM1, plus calcium (AID 1112); conditions: Cy5-CALM1 binding fluorescence, higher = more signal;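 note: score merges spot fluorescence with signal to noise from triplicate slides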
# [16] = small-molecule microarray binders of probe aWnt5a, primary screen, biochemical, biotinylated probe, 635/667 nm fluorescence (AID 1113); conditions: higher = more signal;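 note: score merges 667 nm fluorescence intensity with signal-to-noise per printed feature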
# [17] = small-molecule microarray binders of probe aShh, primary screen, biochemical, biotinylated probe, 635/667 nm fluorescence (AID 1114); conditions: higher = more signal;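 note: probe is biotin-labelled aShh protein from a stem cell growth factor screen; measures binding of labelled protein to compounds printed on the slide; score merges feature fluorescence at 667 nm with signal-to-noise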
# [18] = small-molecule microarray binders of probe aNog, primary screen, biochemical, biotinylated probe, 635/667 nm fluorescence (AID 1115); conditions: higher = more signal;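 note: probe is biotinylated aNog protein used at 0.15 µg/mL for 1 h at 4 C; z-score combines 667 nm fluorescence of each spot with its signal to noise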
# [19] = biological target: Torsin-1A-interacting protein 1 (Homo sapiens) (UniProt Q5JTV8); experiment: LAP1 binders from COS7 cell lysate, primary screen, small-molecule microarray, 635/667 nm fluorescence (AID 1116); conditions: COS7-hLAP1 lysate binding, 635 nm fluorescence, higher = more signal
# Torsin-1A-interacting protein 1 (Homo sapiens), sequence (Q5JTV8 whole entry, looked up): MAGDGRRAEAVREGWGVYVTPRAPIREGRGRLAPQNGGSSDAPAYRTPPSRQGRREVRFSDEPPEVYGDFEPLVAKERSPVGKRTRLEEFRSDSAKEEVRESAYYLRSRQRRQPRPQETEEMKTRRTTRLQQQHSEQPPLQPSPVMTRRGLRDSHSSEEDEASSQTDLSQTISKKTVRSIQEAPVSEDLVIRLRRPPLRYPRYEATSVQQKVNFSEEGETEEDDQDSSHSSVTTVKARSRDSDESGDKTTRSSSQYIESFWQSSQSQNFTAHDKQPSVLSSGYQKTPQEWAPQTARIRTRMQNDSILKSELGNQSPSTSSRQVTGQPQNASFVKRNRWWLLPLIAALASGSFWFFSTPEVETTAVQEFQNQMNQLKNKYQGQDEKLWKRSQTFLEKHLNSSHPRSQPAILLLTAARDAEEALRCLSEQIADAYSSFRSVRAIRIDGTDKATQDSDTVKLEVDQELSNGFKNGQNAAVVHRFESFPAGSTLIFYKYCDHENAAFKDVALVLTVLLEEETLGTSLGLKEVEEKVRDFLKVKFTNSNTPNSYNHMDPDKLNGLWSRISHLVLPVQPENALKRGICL
# [20] = biological target: Alpha-bungarotoxin (Bungarus multicinctus) (UniProt P60615); experiment: alpha-bungarotoxin binders on microarray, profiling panel, artefact control for SMM control protein annotation, biochemical, small-molecule microarray, Alexa647 label, 635/667 nm fluorescence (AID 1117); conditions: alpha-BTX-A647 binding fluorescence, higher = more signal
# Alpha-bungarotoxin (Bungarus multicinctus), sequence (P60615 whole entry, looked up): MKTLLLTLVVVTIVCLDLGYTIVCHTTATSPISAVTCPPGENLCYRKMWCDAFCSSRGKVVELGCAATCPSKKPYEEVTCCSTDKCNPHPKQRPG
Compound,composite z-score [1],composite z-score [2],composite z-score [3],z-score [4],composite z-score [5],composite z-score [6],composite z-score [7],composite z-score [8],composite z-score [9],composite z-score [10],composite z-score [11],z-score [12],composite z-score [13],composite z-score [14],composite z-score [15],composite z-score [16],composite z-score [17],composite z-score [18],composite z-score [19],composite z-score [20]
COc1ccc(C#Cc2ccc3c(c2)[C@]2(C(=O)N3)[C@H](c3ccc(O)cc3)N3[C@H](c4ccccc4)[C@H](c4ccccc4)OC(=O)[C@H]3[C@@H]2C(=O)N2CCc3cc(OC)c(OC)cc3C2)cc1,1.46,-0.157,-0.208,1.34 (inactive),0.768,1.26,0.469,0.853,0.31,0.155,1.36,-1.11,0.406,1.02,0.745,-0.0643,-0.161,-0.0503,0.7,1.67
CCN(CC)c1ccc(N2CC=CC34O[C@@H]5C=CCOC(=O)[C@@H]5[C@H]3C(=O)N(CCCCCCO)[C@@H]4C2=O)cc1 (stereo not given in full),1.85,-0.131,0.844,-0.93 (inactive),-0.655,-0.559,-0.366,-0.406,-0.863,1.17,1.01,-1.4,-0.699,-0.333,0.48,-0.152,-0.0035,-0.248,2.01,-0.226
O=C1[C@H]2C=C(I)[C@H](C[C@@H]2OCCCCO)[C@@]12CO2,1.15,-0.0509,0.0634,0.0898 (inactive),-0.0509,0.0622,-0.15,-0.0542,0.062,0.873,-0.417,-2.55,-0.244,-0.754,-0.749,-0.128,0.133,0.109,0.452,-0.132
CC(C)CCC[C@@H](C)[C@H]1CC[C@@]2(C)C3=C(CC[C@]12C)[C@@]1(C)CC[C@H](OC(=O)c2ccc(C(F)(F)F)nc2)C(C)(C)C1CC3 (stereo not given in full),0.22,-0.514,-0.491,-0.895 (inactive),0.595,0.714,0.471,0.627,0.418,-0.0544,0.592,0.336,0.31,-0.0347,-0.337,-0.162,0.0141,-0.68,0.69,0.328
O=C(O)[C@H]1C[C@H]2C(=O)N3CCC[C@H]3C(=O)N2[C@H]1c1ccc(O)cc1,0.383,-0.0067,0.915,0.127 (inactive),-1.41,-0.474,-1.51,-0.949,-1.13,-0.209,-0.124,0.253,-2.21,-0.342,0.123,-0.202,-0.348,-0.216,0.319,-1.55
CC1CC/C=C\[C@H]2OC34C=CCN(Cn5nnc6ccccc65)C(=O)[C@H]3N(CCCCCO)C(=O)[C@@H]4C2C(=O)O1 (stereo not given in full),0.285,-0.415,0.598,0.271 (inactive),-1.26,-1.32,-0.494,-0.186,-1.27,-0.318,-1.05,0.814,-1.54,-0.881,0.0455,-0.197,-0.283,0.558,-0.722,-1.3
CO[C@H]1O[C@H](CO)[C@@H](OC(=O)Nc2ccc(Br)cc2)[C@@H]2OC(=O)[C@H](Cc3cccc(Br)c3)C/C=C/C[C@@H](Cc3cccc(Br)c3)C(=O)O[C@@H]12,0.272,-0.157,0.179,-0.838 (inactive),0.383,-1.05,-0.461,0.285,-0.0367,0.0396,-0.852,-3.26,-0.402,0.404,0.609,-0.12,-0.221,-0.1,-0.284,0.386
COc1ccc(CCNC(=O)[C@@]2(C)c3ccccc3C(=O)N(c3ccc(C)cn3)[C@H]2c2ccc(CO)cc2)cc1,-0.697,-0.0508,0.156,0.981 (inactive),-1.2,-0.831,-1.03,-1.06,-0.905,0.453,-0.992,-0.583,-0.839,-0.4,-0.141,-0.096,1.9,-0.118,0.56,-0.438
NCCCCCCNC(=O)[C@H]1C[C@H]2C(=O)N[C@@H](Cc3ccccc3)C(=O)N2[C@H]1c1cccc(OCCO)c1,0.809,0.682,0.713,-0.895 (inactive),0.324,0.0638,0.13,0.362,-0.0608,0.101,0.694,0.794,0.146,2.14,0.857,-0.0718,0.356,0.0574,1.6,0.576
C=C(CCCC)/C(=C/C[C@@H](OC(C)=O)c1cccc(OCCO)c1)c1cnc2ccccc2c1,0.462,-0.14,0.0854,1.17 (inactive),1,-0.518,0.12,1.12,0.312,1.58,0.571,-1.32,0.257,-0.18,-0.387,-0.124,-0.0709,0.123,0.314,1.07
CCOC(=O)C[C@H]1[C@H](OC(=O)c2ccc(C(=O)c3ccccc3)cc2)[C@@H](NC(=O)c2ccccc2)c2cc(OCCCO)ccc2N1C(=O)c1ccccc1,0.576,0.188,-0.0053,0.0733 (inactive),0.656,0.0643,0.168,0.84,0.112,0.136,1.09,-1.33,0.224,0.461,0.168,0.0102,-0.0769,-0.234,0.63,0.872
COc1ccc([Si](C)(C)[C@@H]2[C@@H](CCO)O[C@]3(C(=O)N(Cc4cccc(N5CCOC5=O)c4)c4ccccc43)[C@H]2C)cc1,0.75,0.644,0.246,-0.871 (inactive),0.415,0.67,0.0548,0.648,0.405,0.593,0.542,-4.17,0.133,1.37,0.924,-0.0704,0.0756,0.36,0.412,1.32
